# According to PubChem BioAssay (NCI):
# Compounds without any hit were thinned out: in the full panel of roughly 83,000, 20% have a hit.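 Assay: single dose, 48 h. Readout: percent growth (0 = no net growth; negative = cell death). Active: <10.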 A number with no mark means an inactive call. Calls of active or inactive are those of the source.
# Tested on: HL-60(TB) leukemia
# Experiment: NCI-60 one-dose screen, 48 h (100 = growth as untreated, 0 = no growth, -100 = all killed)
# Details: 10 µM unless noted
row,Compound,growth
1,COc1cc(C2C(C#N)=C(N)OC3=C2C(=O)c2ccccc2C3=O)cc(OC)c1OC (stereo not given),15.2%
2,COc1ccc(C2Nc3ncnc(N)c3N=C3c4ccccc4C(=O)C32)cc1 (stereo not given),58.8%
3,Clc1ccc(C2=NN[C@H](c3cn(-c4ccccc4)nc3-c3ccccc3)C2)cc1,100%
4,O=C(/C=C/c1c[nH]c2ccccc12)c1cc2ccccc2o1,37.9%
5,COc1cc(OC)cc(-c2ccc(-c3ccc(C(=N)N)cc3)s2)c1,-57.8% (active)
6,Cc1cc(N)cc(C)c1-c1c(Br)cc(N)cc1Br,10.4%
7,O=S(=O)(NCCNc1nccc(-c2c(-c3ccc(F)cc3)nc3sccn23)n1)c1ccc(F)cc1,117%
8,CCCCCCCCCCCCNC(=O)[C@H]1CSC(c2cc(Br)cs2)N1 (stereo not given in full),-36.9% (active)
9,COc1cc(CNC(=O)c2ccsc2Nc2ccnc(C(F)(F)F)c2)ccc1O,102%
10,O=C(O)c1ccc2c3c(ncnc13)-c1ccccc1C2=O,85.1%
11,CC(=O)[C@H]1CC[C@H]2[C@@H]3CCC4=CC(=O)C=C[C@]4(C)[C@H]3CC[C@]12C,90.9%
12,Oc1ccccc1C=Nc1ccccc1N=Cc1ccccc1O.[Cu+2],55.8%
13,C[C@@H](Oc1cc(-c2cnn(C3CC4(CNC4)C3)c2)cnc1N)c1c(Cl)ccc(F)c1Cl,-1.19% (active)
14,Cn1c(O)c(C(/C=C/c2ccccc2)=Nc2ccccc2N)c(=O)n(C)c1=O,-39.4% (active)
15,N=c1c(C(=O)OCc2ccccc2)ncc(CCl)n1O,81.4%
